Our source for the outcome and AC50 values is PubChem BioAssay (EPA / NIEHS).

What all share (settings): mRNA level, 48 h; actives raise or lower the signal
Read-out in assay [1]: Apoptosis regulator Bcl-2 (Homo sapiens) (UniProt P10415)
Kind of assay: LTEA_HepaRG_BCL2: Life Technologies and Expression Analysis (LTEA) Assay for Bcl-2 gene using HepaRG (AID 2283475). Summed up: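 Each chemical was tested in duplicate on HepaRG cultures held in serum-free induction medium for 48 h, highest concentration 100 uM with half-log dilutions. Transcript levels came from multiplexed qRT-PCR, normalised to housekeeping genes; activity was scored in either direction relative to DMSO.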

Read-out in a further assay: Caspase-3 (Homo sapiens) (UniProt P42574)
Kind of assay: LTEA_HepaRG_CASP3: Life Technologies and Expression Analysis (LTEA) Assay for cysteine-aspartic acid protease (CASP3) using HepaRG (AID 2283477). The method in brief: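 Differentiated human HepaRG cells in serum-free induction medium were exposed 48 h to 8-point half-log concentrations from 100 uM (0.5% DMSO vehicle). CASP3 mRNA was measured by qRT-PCR, normalised to ACTB, GAPDH and POLR2A, with bidirectional fitting against DMSO.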

Read-out in assay [2]: Cytochrome P450 (CYP24A1), CYP24A1 (gene 1591)
Kind of assay: LTEA_HepaRG_CYP24A1: Life Technologies and Expression Analysis (LTEA) Assay for Cytochrome P450 (CYP24A1) using HepaRG (AID 2283478). Summed up:
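Differentiated HepaRG cells, pre-cultured 48 h, were exposed in duplicate for 48 h in serum-free induction medium to 8 half-log concentrations (top 100 uM, 0.5% DMSO). CYP24A1 mRNA was quantified by TaqMan qRT-PCR, normalized to ACTB/GAPDH/POLR2A, fitted bidirectionally versus DMSO.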

Read-out in assay [3]: Cytochrome P450 (CYP1A2), CYP1A2 (gene 1544)
Kind of assay: LTEA_HepaRG_CYP1A2: Life Technologies and Expression Analysis (LTEA) Assay for Cytochrome P450 (CYP1A2) using HepaRG (AID 2283479). The method in brief:
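Differentiated human HepaRG cells in serum-free induction medium were exposed in duplicate for 48 h to 8-point half-log concentrations up to 100 uM in 0.5% DMSO. CYP1A2 mRNA measured by qRT-PCR, normalized to ACTB, GAPDH, POLR2A; bidirectional fit vs DMSO.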

Read-out in assay [4]: cysteine-aspartic acid protease (CASP8), CASP8 (gene 841)
Kind of assay: LTEA_HepaRG_CASP8: Life Technologies and Expression Analysis (LTEA) Assay for cysteine-aspartic acid protease (CASP8) using HepaRG (AID 2283480). Summed up: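 qRT-PCR readout of CASP8 mRNA, normalized to three housekeeping genes, after 48 h chemical exposure of HepaRG cells; 8-point half-log series, top 100 uM, 0.5% DMSO vehicle. Bidirectional curve fitting against DMSO baseline.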

Read-out in assay [5]: Cytochrome P450 (CYP2B6), CYP2B6 (gene 1555)
The assay is described as follows: LTEA_HepaRG_CYP2B6: Life Technologies and Expression Analysis (LTEA) Assay for Cytochrome P450 (CYP2B6) using HepaRG (AID 2283481). The method in brief:
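Differentiated HepaRG cells, serum-free induction medium, exposed 48 h in duplicate to 8-point half-log concentrations from 100 uM in 0.5% DMSO. CYP2B6 mRNA by qRT-PCR, normalized to ACTB, GAPDH, POLR2A; bidirectional fit versus DMSO.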

Read-out in assay [6]: Cytochrome P450 2C19 (Homo sapiens) (UniProt P33261)
The assay is described as follows: LTEA_HepaRG_CYP2C19: Life Technologies and Expression Analysis (LTEA) Assay for CYP2C19 using HepaRG (AID 2283482). The method in brief: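 Differentiated human HepaRG cells were exposed for 48 h in serum-free induction medium to 8 concentrations (top 100 uM, half-log steps, 0.5% DMSO). CYP2C19 mRNA was measured by qRT-PCR, normalized to ACTB/GAPDH/POLR2A, and fitted bidirectionally against DMSO.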

Read-out in another assay: CYP2C8 (gene 1558)
The assay is described as follows: LTEA_HepaRG_CYP2C8: Life Technologies and Expression Analysis (LTEA) Assay for CYP2C8 using HepaRG (AID 2283483). The method in brief:
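HepaRG (human liver line), 48 h chemical exposure, 8-pt half-log series from 100 uM, 0.5% DMSO vehicle. Readout: CYP2C8 transcript by qRT-PCR, housekeeping-normalized. Bidirectional fit vs DMSO baseline.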

Read-out in another assay: CYP2C9 (gene 1559)
Kind of assay: LTEA_HepaRG_CYP2C9: Life Technologies and Expression Analysis (LTEA) Assay for CYP2C9 using HepaRG (AID 2283484). The method in brief: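 HepaRG, 48 h dosing, 8-pt half-log series, top 100 uM, 0.5% DMSO vehicle. Read-out: CYP2C9 transcript by TaqMan qRT-PCR, housekeeping-normalized (ACTB/GAPDH/POLR2A). Gain or loss fitted vs DMSO baseline.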

Read-out in a further assay: CYP2E1 (gene 1571)
The assay is described as follows: LTEA_HepaRG_CYP2E1: Life Technologies and Expression Analysis (LTEA) Assay for CYP2E1 using HepaRG (AID 2283485). The method in brief:
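Assay uses 48 h exposure of HepaRG hepatic cells, eight concentrations to 100 uM. Expression of CYP2E1 is quantified by TaqMan qRT-PCR with ACTB, GAPDH and POLR2A normalization; curves fitted in both directions relative to vehicle.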

Read-out in a further assay: CYP4A11 (gene 1579)
The assay is described as follows: LTEA_HepaRG_CYP4A11: Life Technologies and Expression Analysis (LTEA) Assay for CYP4A11 using HepaRG (AID 2283486). The method in brief:
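Differentiated HepaRG cells, serum-free induction medium, exposed 48 h in duplicate to 8-point half-log series from 100 uM in 0.5% DMSO. CYP4A11 mRNA measured by qRT-PCR, normalized to ACTB, GAPDH, POLR2A; bidirectional fit versus DMSO.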

Read-out in assay [7]: Cytochrome P450 3A4 (Homo sapiens) (UniProt P08684)
The assay is described as follows: LTEA_HepaRG_CYP3A4: Life Technologies and Expression Analysis (LTEA) Assay for CYP3A4 using HepaRG (AID 2283487). The method in brief: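 HepaRG, 48 h exposure, 8-pt CRC from 100 uM (half-log), 0.5% DMSO, duplicates; serum-free induction medium. Readout: CYP3A4 mRNA, qRT-PCR, ACTB/GAPDH/POLR2A normalization. Bidirectional fit vs DMSO.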

Read-out in assay [8]: DNA damage-inducible transcript 3 (DDIT3), DDIT3 (gene 1649)
The assay is described as follows: LTEA_HepaRG_DDIT3: Life Technologies and Expression Analysis (LTEA) Assay for DNA damage-inducible transcript 3 (DDIT3) using HepaRG (AID 2283488). The method in brief: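 Eight-point concentration-response (100 uM highest, half-log dilutions) in HepaRG, 48 h, duplicate wells. Endpoint: qRT-PCR mRNA, normalized (ACTB, GAPDH, POLR2A), bidirectional fitting with DMSO as baseline.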

Read-out in assay [9]: Pro-epidermal growth factor (Homo sapiens) (UniProt P01133)
The assay is described as follows: LTEA_HepaRG_EGF: Life Technologies and Expression Analysis (LTEA) Assay for Epidermal growth factor (EGF) using HepaRG (AID 2283489). The method in brief: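 Differentiated human HepaRG cells, plated 48 h then switched to serum-free induction medium, were exposed for 48 h to test chemicals (8-point half-log series, top 100 uM, 0.5% DMSO). EGF mRNA was quantified by qRT-PCR, normalized to ACTB, GAPDH, POLR2A.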

Read-out in assay [10]: Early growth response protein 1 (EGR1) transcription factor, EGR1 (gene 1958)
Kind of assay: LTEA_HepaRG_EGR1: Life Technologies and Expression Analysis (LTEA) Assay for Early growth response protein 1 (EGR1) transcription factor using HepaRG (AID 2283490). Summed up: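 HepaRG, 48 h exposure, 8-pt half-log series from 100 uM, 0.5% DMSO vehicle; EGR1 transcript by TaqMan qRT-PCR (Fluidigm array), housekeeping-normalized; bidirectional fit relative to DMSO baseline.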

Read-out in assay [11]: Ezrin (EZR), EZR (gene 7430)
The assay is described as follows: LTEA_HepaRG_EZR: Life Technologies and Expression Analysis (LTEA) Assay for Ezrin (EZR) using HepaRG (AID 2283491). The method in brief:
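Read-out is EZR transcript level by qRT-PCR, normalized to three housekeeping genes and fitted bidirectionally against the DMSO control. Human HepaRG cells received test chemicals for 48 h at eight half-log concentrations up to 100 uM in 0.5% DMSO.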

Read-out in assay [12]: Cytochrome P450 3A7 (Homo sapiens) (UniProt P24462)
The assay is described as follows: LTEA_HepaRG_CYP3A7: Life Technologies and Expression Analysis (LTEA) Assay for CYP3A7 using HepaRG (AID 2283492). Summed up:
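HepaRG cells plated 48 h, then dosed in serum-free induction medium for 48 h at 8 concentrations (top 100 uM, half-log steps, 0.5% DMSO). CYP3A7 mRNA by qRT-PCR, normalised to ACTB/GAPDH/POLR2A; bidirectional fit versus DMSO.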

Read-out in the next assay: CYP3A5 (gene 1577)
Kind of assay: LTEA_HepaRG_CYP3A5: Life Technologies and Expression Analysis (LTEA) Assay for CYP3A5 using HepaRG (AID 2283493). Summed up:
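Readout was CYP3A5 mRNA by qRT-PCR. HepaRG cultures were exposed for 48 h in serum-free induction medium to chemicals at up to 100 uM, and responses were fitted in both directions relative to DMSO vehicle.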

Read-out in assay [13]: Fatty Acid-Binding Protein 1 (FABP1), FABP1 (gene 2168)
The assay is described as follows: LTEA_HepaRG_FABP1: Life Technologies and Expression Analysis (LTEA) Assay for Fatty Acid-Binding Protein 1 (FABP1) using HepaRG (AID 2283494). Summed up: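 qRT-PCR readout of FABP1 transcript (normalized to three housekeeping genes) after 48 h chemical exposure of HepaRG cells; eight concentrations, half-log steps, max 100 uM, 0.5% DMSO vehicle; gain or loss fitted relative to DMSO baseline.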

Read-out in assay [14]: Bcl-2 (BID) gene, BID (gene 637)
The assay is described as follows: LTEA_HepaRG_BID: Life Technologies and Expression Analysis (LTEA) Assay for Bcl-2 (BID) gene using HepaRG (AID 2283476). The method in brief:
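Assay used HepaRG hepatic cells treated 48 h in serum-free medium with half-log dilutions from 100 uM. Endpoint: BID mRNA, qRT-PCR, normalized to ACTB/GAPDH/POLR2A.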

Each structure is given as a SMILES string. The source made the active and inactive calls. Rule for the calls: active = hit-call score of the fitted dose curve at least 0.9, where 1 is the maximum; inactive = score below 0.9.

Sequence of Apoptosis regulator Bcl-2 (Homo sapiens) (P10415 whole entry, looked up): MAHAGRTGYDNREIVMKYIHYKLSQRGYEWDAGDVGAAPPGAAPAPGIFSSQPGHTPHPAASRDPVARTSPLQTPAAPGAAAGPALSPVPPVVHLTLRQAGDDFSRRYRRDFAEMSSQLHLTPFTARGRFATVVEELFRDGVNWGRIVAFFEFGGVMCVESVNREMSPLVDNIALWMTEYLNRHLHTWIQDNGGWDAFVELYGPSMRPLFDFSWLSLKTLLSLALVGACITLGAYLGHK
Sequence of Caspase-3 (Homo sapiens) (P42574 whole entry, looked up): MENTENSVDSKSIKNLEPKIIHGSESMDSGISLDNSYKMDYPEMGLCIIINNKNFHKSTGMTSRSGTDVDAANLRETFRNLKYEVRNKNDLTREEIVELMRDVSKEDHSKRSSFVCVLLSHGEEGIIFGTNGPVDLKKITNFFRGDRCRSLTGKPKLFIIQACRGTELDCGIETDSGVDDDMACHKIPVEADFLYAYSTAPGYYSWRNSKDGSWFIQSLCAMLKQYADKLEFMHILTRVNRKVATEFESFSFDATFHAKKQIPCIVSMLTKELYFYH
Sequence of Cytochrome P450 3A4 (Homo sapiens) (P08684 whole entry, looked up): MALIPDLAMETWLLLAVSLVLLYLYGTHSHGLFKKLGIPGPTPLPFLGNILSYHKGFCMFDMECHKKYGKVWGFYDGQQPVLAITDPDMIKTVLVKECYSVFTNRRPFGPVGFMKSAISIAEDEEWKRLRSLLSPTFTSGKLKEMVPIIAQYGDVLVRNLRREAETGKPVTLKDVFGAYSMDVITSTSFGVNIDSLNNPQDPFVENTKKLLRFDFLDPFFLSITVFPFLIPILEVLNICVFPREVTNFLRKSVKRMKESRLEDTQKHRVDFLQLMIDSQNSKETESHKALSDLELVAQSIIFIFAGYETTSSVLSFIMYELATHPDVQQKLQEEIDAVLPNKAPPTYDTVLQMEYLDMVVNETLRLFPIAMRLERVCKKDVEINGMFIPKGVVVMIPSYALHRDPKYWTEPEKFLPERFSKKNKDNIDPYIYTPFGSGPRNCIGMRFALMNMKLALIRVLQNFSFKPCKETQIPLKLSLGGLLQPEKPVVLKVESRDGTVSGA
Sequence of Cytochrome P450 2C19 (Homo sapiens) (P33261 whole entry, looked up): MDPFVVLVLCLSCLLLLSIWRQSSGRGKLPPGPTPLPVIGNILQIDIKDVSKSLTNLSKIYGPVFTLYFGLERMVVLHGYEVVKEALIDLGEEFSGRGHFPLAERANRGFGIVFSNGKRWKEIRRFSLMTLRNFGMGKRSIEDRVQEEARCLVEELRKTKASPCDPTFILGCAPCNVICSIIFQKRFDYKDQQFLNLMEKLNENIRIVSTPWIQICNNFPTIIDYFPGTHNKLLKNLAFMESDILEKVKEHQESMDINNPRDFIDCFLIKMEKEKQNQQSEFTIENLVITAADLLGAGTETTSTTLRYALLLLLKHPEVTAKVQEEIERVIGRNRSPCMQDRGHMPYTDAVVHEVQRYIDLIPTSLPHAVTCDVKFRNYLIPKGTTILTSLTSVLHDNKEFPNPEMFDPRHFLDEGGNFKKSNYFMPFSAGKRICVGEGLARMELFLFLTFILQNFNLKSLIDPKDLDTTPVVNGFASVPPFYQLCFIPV
Sequence of Cytochrome P450 3A7 (Homo sapiens) (P24462 whole entry, looked up): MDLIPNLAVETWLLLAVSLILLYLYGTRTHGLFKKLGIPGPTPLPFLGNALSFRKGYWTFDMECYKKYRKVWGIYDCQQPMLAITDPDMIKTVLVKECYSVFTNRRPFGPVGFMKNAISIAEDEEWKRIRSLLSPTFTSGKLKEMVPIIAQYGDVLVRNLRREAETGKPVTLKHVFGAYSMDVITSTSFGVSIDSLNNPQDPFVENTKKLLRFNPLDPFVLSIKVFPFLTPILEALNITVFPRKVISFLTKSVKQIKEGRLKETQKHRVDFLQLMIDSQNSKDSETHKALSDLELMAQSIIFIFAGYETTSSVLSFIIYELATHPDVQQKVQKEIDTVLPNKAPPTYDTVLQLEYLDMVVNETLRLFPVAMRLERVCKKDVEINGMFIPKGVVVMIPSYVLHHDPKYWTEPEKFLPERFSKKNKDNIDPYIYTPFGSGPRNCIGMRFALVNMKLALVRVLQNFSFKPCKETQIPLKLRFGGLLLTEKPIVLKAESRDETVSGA

One may read the AC50 as the concentration giving half of the maximal activity seen. For `O=C(O)c1ccccc1C(c1ccc(O)cc1)c1ccc(O)cc1`, the molecule was called inactive (in assay [1]; in the assay with Caspase-3 (Homo sapiens); in assay [2]; in [3]; in assay [4]; in [6]). Moreover, the call (in the assay with CYP2C8 (gene 1558); with CYP2C9 (gene 1559); with CYP2E1 (gene 1571); with CYP4A11 (gene 1579); in assay [7]; in assay [8]) was inactive. The outcome (in assay [9]; in assay [10]; in assay [11]; in [12]; in the assay with CYP3A5 (gene 1577); in assay [13]) was inactive. The AC50 in [5] was 3.65 µM (active).

As to `O=c1c(-c2ccc(O)cc2)coc2cc(O)ccc12`, the result (in assay [1]; in assay [14]; in the assay with Caspase-3 (Homo sapiens); in [2]; in assay [3]; in [4]) was inactive. Also, the call (in assay [5]; in assay [6]; with CYP2C8 (gene 1558); with CYP2C9 (gene 1559); in the assay with CYP2E1 (gene 1571); with CYP4A11 (gene 1579)) was inactive. Also, the outcome in [7], in assay [8], in assay [9], in assay [10], in assay [11] and in assay [12] was inactive. For the same molecule, the outcome (with CYP3A5 (gene 1577); in [13]) was inactive.

Take `CCc1nn(C2CCCCC2)c2cc(C3(C#N)CCC(C(=O)O)CC3)ccc12` (stereo not drawn): the AC50 was 74.3 µM (active) in assay [1]; 91 µM (active) in assay [3]; 82.8 µM (active) in assay [5]; 63.3 µM (active) in assay [6]; 79.8 µM (active) in the assay with CYP2C8 (gene 1558); 63.4 µM (active) in the assay with CYP2C9 (gene 1559). Also, the AC50 with CYP2E1 (gene 1571) was 60.6 µM (active); in the assay with CYP4A11 (gene 1579) it was 50.6 µM (active); in assay [7], 82.2 µM (active); in assay [8], 77.5 µM (active); in [9], 50 µM (active); in [10], 12.1 µM (active). Further, the results for the AC50 in assay [11] and in assay [13] were 0.313 µM (active) and 88.2 µM (active), respectively. The call (in assay [14]; with Caspase-3 (Homo sapiens); in assay [2]; in assay [4]; with CYP3A5 (gene 1577)) was inactive.
